Results filed as inconclusive are left out. Where a call stands in place of a potency, no number is given. Calls of active or inactive are those of the source. The call rests on the fitted dose curve; in most records, active means well fitted inhibition curve with a large enough effect; inconclusive means small, poorly fitted or top-dose-only effect; inactive means flat fitted curve, though single readings scatter.
How the values were obtained:
Experiment in all cases: qHTS profiling for inhibitors of Plasmodium falciparum proliferation (AID 504749); further: nearly all actives have a fitted effect of over 60% in size
Conditions in all cases: P. falciparum in erythrocytes, SYBR Green DNA, 72 h; series mostly up to 28.7 µM
[1] = tested on: CP191
Procedure, shortened: (§1)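 Infected RBCs, 0.3% parasitemia/2.5% Hct final; cpd 72 h, 37 C, 5% CO2; lysis buffer with saponin/triton/SYBR Green I, o/n RT dark; FI 485/535; norm. to artemisinin (0.29 uM) and DMSO.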

[2] = tested on: CP192
Procedure, shortened: as §1

[3] = tested on: CP194
Procedure, shortened: as §1

[4] = tested on: CP201
Procedure, shortened: as §1

[5] = tested on: CP203
Procedure, shortened: as §1

[6] = tested on: CP211
Procedure, shortened: as §1

[7] = tested on: CP215
Procedure, shortened: as §1

[8] = tested on: CP217
Procedure, shortened: as §1

[9] = tested on: CP237
Procedure, shortened: as §1

[10] = tested on: CP238
Procedure, shortened: as §1

[11] = tested on: CP247
Procedure, shortened: as §1

[12] = tested on: CP250
Procedure, shortened: as §1

[13] = tested on: CP252
Procedure, shortened: as §1

[14] = tested on: CP256
Procedure, shortened: as §1

[15] = tested on: CP260
Procedure, shortened: as §1

[16] = tested on: CP262
Procedure, shortened: as §1

[17] = tested on: CP265
Procedure, shortened: as §1

[18] = tested on: CP266
Procedure, shortened: as §1

[19] = tested on: CP268
Procedure, shortened: as §1

[20] = tested on: CP269
Procedure, shortened: as §1
Potency means the concentration at half of the fitted maximal effect.

| SMILES | Potency [1] | Potency [2] | Potency [3] | Potency [4] | Potency [5] | Potency [6] | Potency [7] | Potency [8] | Potency [9] | Potency [10] | Potency [11] | Potency [12] | Potency [13] | Potency [14] | Potency [15] | Potency [16] | Potency [17] | Potency [18] | Potency [19] | Potency [20] |
| --- | --- | --- | --- | --- | --- | --- | --- | --- | --- | --- | --- | --- | --- | --- | --- | --- | --- | --- | --- | --- |
| CCN1CCC[C@H]1CNC(=O)c1c(O)c(Cl)cc(Cl)c1OC | inactive | inactive | inactive | inactive | inactive | inactive | inactive | inactive | inactive | inactive | inactive | inactive | inactive | inactive | inactive | inactive | inactive | inactive | inactive | inactive |
| NC/C=C/C(=O)O | inactive | inactive | inactive | inactive | inactive | inactive | inactive | inactive | inactive | inactive | inactive | inactive | inactive | inactive | inactive | inactive | inactive | inactive | inactive | inactive |
| CCCCCN(CCCCC)C(=O)C(CCC(=O)O)NC(=O)c1ccc(Cl)c(Cl)c1 (stereo not given) | inactive | inactive | inactive | inactive | inactive | inactive | inactive | inactive | inactive | inactive | inactive | inactive | inactive | inactive | inactive | inactive | inactive | inactive | inactive | inactive |
| O=C(CCNNC(=O)c1ccncc1)NCc1ccccc1 | inactive | inactive | inactive | inactive | inactive | inactive | inactive | inactive | inactive | inactive | inactive | inactive | inactive | inactive | inactive | inactive | inactive | inactive | inactive | inactive |
| Nc1c2c(nc3ccccc13)CCCC2O (stereo not given) | inactive | inactive | inactive | inactive | inactive | inactive | inactive | inactive | inactive | inactive | inactive | inactive | inactive | inactive | inactive | inactive | inactive | inactive | inactive | inactive |
| CCCCNC(=O)NS(=O)(=O)c1ccc(C)cc1 | inactive | inactive | inactive | inactive | inactive | inactive | inactive | inactive | inactive | inactive | inactive | inactive | inactive | inactive | inactive | inactive | inactive | inactive | inactive | inactive |
| FC(F)(F)c1ccccc1-n1ccnc1 | inactive | inactive | inactive | inactive | inactive | inactive | inactive | inactive | inactive | inactive | inactive | inactive | inactive | inactive | inactive | inactive | inactive | inactive | inactive | inactive |
| NC(=O)c1cn(Cc2c(F)cccc2F)nn1 | inactive | inactive | inactive | inactive | inactive | inactive | inactive | inactive | inactive | inactive | inactive | inactive | inactive | inactive | inactive | inactive | inactive | inactive | inactive | inactive |
| c1cnc(N2CCN(Cc3ccc4c(c3)OCO4)CC2)nc1 | inactive | inactive | inactive | inactive | inactive | inactive | inactive | inactive | inactive | inactive | inactive | inactive | inactive | inactive | inactive | inactive | inactive | inactive | inactive | inactive |
| C[N+](C)(C)CCCCCCCCCC[N+](C)(C)C | 3.55 µM (active) | 1.9 µM (active) | 2.13 µM (active) | 3.38 µM (active) | 1.69 µM (active) | 1.69 µM (active) | 4.26 µM (active) | 3.55 µM (active) | 3.16 µM (active) | 5.01 µM (active) | 5.01 µM (active) | 7.08 µM (active) | 3.98 µM (active) | 2.51 µM (active) | 2.24 µM (active) | 1.69 µM (active) | 2.82 µM (active) | 4.78 µM (active) | 4.78 µM (active) | 3.38 µM (active) |
| CC(=O)[C@@]1(O)CC[C@H]2[C@@H]3CCC4=CC(=O)CC[C@]4(C)[C@H]3CC[C@@]21C | inactive | inactive | inactive | inactive | inactive | inactive | inactive | inactive | inactive | inactive | inactive | inactive | inactive | inactive | inactive | inactive | inactive | inactive | inactive | inactive |
| C[N+](C)(C)CCOC(=O)CCC(=O)OCC[N+](C)(C)C | inactive | inactive | inactive | inactive | inactive | inactive | inactive | inactive | inactive | inactive | inactive | inactive | inactive | inactive | inactive | inactive | inactive | inactive | inactive | inactive |
| CCNC(=O)N1CCN(CCCC(c2ccc(F)cc2)c2ccc(F)cc2)CC1 | 1.12 µM (active) | 7.57 µM (active) | 7.57 µM (active) | 7.57 µM (active) | 6.75 µM (active) | 5.36 µM (active) | 4.26 µM (active) | 1.12 µM (active) | 2.51 µM (active) | 3.16 µM (active) | 1 µM (active) | 1 µM (active) | 3.98 µM (active) | 0.794 µM (active) | 3.16 µM (active) | 3.01 µM (active) | 0.794 µM (active) | 6.01 µM (active) | 2.39 µM (active) | 5.36 µM (active) |
| CC(=O)Nc1nnc(S(N)(=O)=O)s1 | inactive | inactive | inactive | inactive | inactive | inactive | inactive | inactive | inactive | inactive | inactive | inactive | inactive | inactive | inactive | inactive | inactive | inactive | inactive | inactive |
| Cc1ccc(=O)n(-c2ccccc2)c1 | inactive | inactive | inactive | inactive | inactive | inactive | inactive | inactive | inactive | inactive | inactive | inactive | inactive | inactive | inactive | inactive | inactive |  | inactive | inactive |
| CCN(CC)CCOCCOC(=O)C1(c2ccccc2)CCCC1 | 7.94 µM (active) | inactive |  | inactive | 6.75 µM (active) | inactive | 15.1 µM (active) | 11.2 µM (active) | 2.51 µM (active) |  |  |  | inactive | 11.2 µM (active) | 11.2 µM (active) | inactive | 3.98 µM (active) | inactive | 15.1 µM (active) | 13.5 µM (active) |
| CN(C(=O)CCCOc1ccc2[nH]c(=O)ccc2c1)C1CCCCC1 | inactive | inactive |  | inactive | inactive | inactive | inactive | inactive | inactive | inactive |  | inactive | inactive | inactive | inactive | inactive | inactive |  | inactive | inactive |
| CC[N+](C)(C)c1cccc(O)c1 | inactive | inactive | inactive | inactive | inactive | inactive |  | inactive | inactive | inactive | inactive | inactive | inactive | inactive | inactive | inactive | inactive | inactive | inactive | inactive |
| CCCCNc1c(C(=O)OCC)c(C)nc2c1cnn2CC | inactive | inactive | inactive | inactive | inactive | inactive | inactive | inactive | inactive | inactive | inactive | inactive | inactive | inactive |  | inactive | inactive | inactive | inactive | inactive |
| CN1CCN(CC(=O)N2c3ccccc3C(=O)Nc3cccnc32)CC1 | inactive | inactive | inactive | inactive | inactive | inactive | inactive | inactive | inactive | inactive | inactive | inactive | inactive | inactive | inactive | inactive | inactive |  | inactive | inactive |
| O=C(O)CN(CCN(CC(=O)O)CC(=O)O)CCN(CC(=O)O)CC(=O)O | inactive | inactive | inactive | inactive | inactive | inactive | inactive | inactive | inactive | inactive | inactive | inactive | inactive | 11.2 µM (active) | inactive |  |  | inactive |  | inactive |
| O=C1CC2(CCCC2)CC(=O)N1CCCCN1CCN(c2ncccn2)CC1 | inactive | inactive | inactive | inactive | inactive | inactive | inactive | inactive |  | inactive | inactive | inactive | inactive | inactive | inactive | inactive | inactive | inactive | inactive | inactive |
| CCOC(=O)c1cnc2c(cnn2CC)c1NN=C(C)C | inactive | inactive | inactive | inactive | inactive | inactive | inactive | inactive | inactive | inactive | inactive | inactive | inactive | inactive |  | inactive | inactive | inactive |  | inactive |
| CC(=O)Oc1cc(C(C)C)c(OCCN(C)C)cc1C | inactive | inactive | inactive | inactive | inactive | inactive |  | inactive | inactive | inactive | inactive | inactive | inactive | inactive | inactive | inactive | inactive | inactive | inactive | inactive |
| OCCN1CCN(CCCN2c3ccccc3C=Cc3ccccc32)CC1 | 4.47 µM (active) | 10.7 µM (active) | 7.57 µM (active) |  | 6.75 µM (active) | 12 µM (active) | 8.49 µM (active) | 7.08 µM (active) | 5.01 µM (active) | 11.2 µM (active) | 5.01 µM (active) | 6.31 µM (active) | 6.31 µM (active) | 3.55 µM (active) | 5.01 µM (active) | 6.75 µM (active) | 4.47 µM (active) | 13.5 µM (active) | 13.5 µM (active) | 9.53 µM (active) |
| Cc1ccc(S(=O)(=O)NC(=O)NN2CCCCCC2)cc1 | inactive | inactive | inactive | inactive | inactive | inactive | inactive | inactive | inactive | inactive | inactive | inactive | inactive | inactive | inactive |  | inactive | inactive | inactive | inactive |

— PubChem BioAssay (NCATS)
